Screening results (PubChem BioAssay)
Rows were chosen to be rich in hits. Some 14% of all compounds tested hit in one or more screens of this group.
USP10 inh: blocks human USP10 ubiquitin-rhodamine cleavage | Q14694 | purified USP10, Ub-rhodamine fluorescence, 60 min | inhibition, % at 20 µM | 47,000 compounds, 1.1% hits | AID 1645856
USP30 block: human USP30 deubiquitinase inhibition; purified USP30, Ub-rhodamine cleavage fluorescence; 47,000 compounds, 5.3% hits; Q70CQ3; inhibition, % at 25 µM
Target sequence (Q70CQ3 whole entry, looked up): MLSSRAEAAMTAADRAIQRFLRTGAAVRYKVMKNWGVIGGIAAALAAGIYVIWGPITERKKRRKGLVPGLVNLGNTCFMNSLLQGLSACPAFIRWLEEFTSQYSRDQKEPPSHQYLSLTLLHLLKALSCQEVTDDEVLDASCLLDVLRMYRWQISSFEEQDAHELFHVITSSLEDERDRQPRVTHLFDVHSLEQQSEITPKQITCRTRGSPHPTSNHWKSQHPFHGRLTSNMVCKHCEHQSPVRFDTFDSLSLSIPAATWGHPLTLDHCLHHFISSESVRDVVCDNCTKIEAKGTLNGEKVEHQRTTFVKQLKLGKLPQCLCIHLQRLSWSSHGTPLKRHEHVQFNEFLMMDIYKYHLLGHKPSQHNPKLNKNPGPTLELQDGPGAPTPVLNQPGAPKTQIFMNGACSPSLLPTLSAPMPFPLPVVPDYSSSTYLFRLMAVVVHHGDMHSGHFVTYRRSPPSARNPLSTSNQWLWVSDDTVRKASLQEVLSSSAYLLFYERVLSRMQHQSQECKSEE
USP28 inh: inhibitors of human USP28 deubiquitinase; Q96RU2; purified USP28, Ub-rhodamine cleavage fluorescence, 30 min; inhibition, % at 25 µM; 47,000 compounds, 3% hits; AID 1645857
USP17 inh: human USP17-like deubiquitinase inhibition. purified USP17, Ub-rhodamine cleavage fluorescence, 3 h. inhibition, % at 50 µM. 47,000 compounds, 6.5% hits
USP8 block: inhibitors of human USP8 deubiquitinase | purified USP8, Ub-rhodamine cleavage fluorescence, 30 min | inhibition, % at 20 µM | 47,000 compounds, 4.2% hits
* marks the source's active call; other numbers are inactive results. No stated cut-off is given here; in the data, active means inhibition above about 30%; inactive means the rest.

Screening COc1ccc(NS(=O)(=O)c2ccc(Cl)c(NC(=O)CC(=O)c3ccc([N+](=O)[O-])cc3)c2)cc1 returned USP10 inh 24, USP30 block 15, USP28 inh 21, USP17 inh 30 and USP8 block 37*.
`O=C1C2Cc3c([nH]c4ccccc34)C(c3ccccc3)N2C(=O)CN1CCCN1CCOCC1` (centres undefined) gave USP10 inh -7, USP30 block -26, USP28 inh -1, USP17 inh -9 and USP8 block -4.
`Cc1cc2nc(/C=C/c3ccccc3)n(Cc3cccc(F)c3)c2cc1C` gave USP10 inh 6, USP30 block 0, USP28 inh 51*, USP17 inh -6 and USP8 block -18.
`Cn1c(=O)c(-c2ccc(C(=O)NCc3cccc(Cl)c3)cc2)nc2cccnc21` gave USP10 inh 11, USP30 block 82*, USP28 inh 19, USP17 inh 67* and USP8 block 43*.
Screening COc1ccccc1NC(=O)N(CCN1CCOCC1)Cc1cc2cc3c(cc2[nH]c1=O)OCCO3 returned USP10 inh 0, USP30 block 0, USP28 inh 3, USP17 inh -3 and USP8 block 5.
`O=C(Nc1ccc2c(c1)OCO2)c1cc(-c2ccncc2)nc2ccccc12` gave USP10 inh -4, USP30 block -39, USP28 inh -1, USP17 inh 15 and USP8 block 35*.
Screening CCn1c(=O)c(-c2ccc(C(=O)Nc3ccccc3F)cc2)nc2cccnc21 returned USP10 inh -6, USP30 block 10, USP28 inh 7, USP17 inh 48* and USP8 block 0.
For COc1cccc(-n2ccc(=O)c(-c3nc(-c4cccc(C)c4)no3)n2)c1 the results were USP10 inh -6, USP30 block -48, USP28 inh 1, USP17 inh 0 and USP8 block 7.
`O=C(c1ccc2ncccc2c1)N1CCOC(c2cccc(Cc3cccc(Cl)c3)n2)C1` (centres undefined) gave USP10 inh -9, USP30 block -23, USP28 inh 15, USP17 inh -4 and USP8 block -14.
Screening O=S(=O)(c1ccc2c(c1)OCCCO2)N1CCN(Cc2nc3ccccc3s2)CC1 returned USP10 inh -4, USP30 block -49, USP28 inh -14, USP17 inh -24 and USP8 block -8.
For Cc1nn(-c2nc3ccccc3[nH]2)c2c1C(c1cccs1)CC(=O)N2 (centres undefined) the results were USP10 inh 19, USP30 block -18, USP28 inh 31*, USP17 inh 52* and USP8 block 38*.
`Cc1c(Cl)cccc1NC(=O)c1[nH]nc2c1COc1ccccc1-2` gave USP10 inh 2, USP30 block -182, USP28 inh -54, USP17 inh -31 and USP8 block 35*.
Screening O=C(Nc1ccc(Cc2ccncc2)cc1)c1ccccc1Br returned USP10 inh 4, USP30 block 2, USP28 inh 11, USP17 inh 4 and USP8 block -2.
For Cc1ccc(-c2nc(NC(=O)COc3ccc(Cl)cc3)no2)cc1 the results were USP10 inh 65*, USP30 block -2, USP28 inh 89*, USP17 inh 93* and USP8 block 93*.
For O=C(CCc1nnc2ccc(N3CCCCC3)nn12)NCCN1CCOCC1 the results were USP10 inh 0, USP30 block 13, USP28 inh -2, USP17 inh 10 and USP8 block 41*.
COc1ccc(C)cc1NC(=O)COc1ncnc2ccccc12 was read as USP10 inh 1, USP30 block 9, USP28 inh 14, USP17 inh 0 and USP8 block 0.
For CCOc1cccc2c1OC(C)(C)[C@H]1CC3(CCN(C(=O)c4ccc(NC(C)=O)nc4)CC3)CO[C@H]21 the results were USP10 inh -1, USP30 block 2, USP28 inh -1, USP17 inh 0 and USP8 block 1.
For COc1ccc(CNc2ccc(C(=O)OCc3ccccc3F)cc2S(=O)(=O)Nc2cccc(OC)c2)cc1 the results were USP10 inh 33*, USP30 block 0, USP28 inh 1, USP17 inh -12 and USP8 block 8.
`CC(C)CC(=O)N1CC(C(=O)Nc2ccc(F)cc2)C2(CCOCC2)C1` (centres undefined) gave USP10 inh -1, USP30 block 15, USP28 inh 6, USP17 inh 46* and USP8 block 0.
`Cc1ccc(C(=O)N2CCC3(CC2)COCCN(c2ncccn2)C3)cc1` gave USP10 inh 2, USP30 block 16, USP28 inh 7, USP17 inh 8 and USP8 block 1.
CNc1nc(C2CCCN2C(=O)CCN2CCCCC2)cn2cccc12 (centres undefined) was read as USP10 inh -6, USP30 block inactive, USP28 inh -172, USP17 inh -164 and USP8 block -13.
Cc1sc(NC(=O)CN2CCc3ccccc3C2)nc1-c1ccc2c(c1)CCN2C(=O)c1cccc(F)c1 was read as USP10 inh -7, USP30 block -65, USP28 inh -25, USP17 inh 21 and USP8 block 51*.
Screening CCC1OC(O)(C(C)C(O)C(C)C2OC(=O)/C(C)=C/C(C)=CC(C)C(O)C(C)C/C(C)=C/C=C/C2OC)CC(OC(=O)/C=C/C(=O)NC2=C(O)CCC2=O)C1C (centres undefined) returned USP10 inh 39*, USP30 block 12, USP28 inh 34*, USP17 inh 74* and USP8 block 17.
O=C(O)C1CCCN1c1ccc(S(=O)(=O)N2CCOCC2)cc1[N+](=O)[O-] (centres undefined) was read as USP10 inh -9, USP30 block -52, USP28 inh -12, USP17 inh -15 and USP8 block -26.
`CCC(=O)Nc1cc(=O)[nH]c2nc(-c3ccc(OC)cc3)nn12` gave USP10 inh 1, USP30 block -106, USP28 inh 5, USP17 inh 7 and USP8 block 15.
Screening O=C(Nc1cc(-c2ccccc2)nn1CCO)C1CCCC1 returned USP10 inh 0, USP30 block 11, USP28 inh 10, USP17 inh -3 and USP8 block 0.
Screening CC1NC(=O)C(CC(N)=O)NC(=O)C(C(C)O)NC(=O)C(C(C)C)NC(=O)C(C(C)C)NC(=O)C(NC(=O)CC(O)CCCCCCCCCCCCN=C(N)N)C(C)OC1=O (centres undefined) returned USP10 inh 2, USP30 block 90*, USP28 inh 84*, USP17 inh 70* and USP8 block -3.
c1ccc(-c2cnc(CSc3nc4ccccc4[nH]3)o2)cc1 was read as USP10 inh -4, USP30 block -45, USP28 inh -19, USP17 inh -27 and USP8 block -67.
Screening O=C(Cc1csc(-c2ccccc2F)n1)N1CCCC1 returned USP10 inh -2, USP30 block -77, USP28 inh -11, USP17 inh -5 and USP8 block -17.
Screening Cc1cccc(NC(=O)N2C[C@H](c3nc(-c4cccnc4)no3)[C@@H](C)C2)c1 returned USP10 inh 1, USP30 block 0, USP28 inh 11, USP17 inh 5 and USP8 block 5.
Screening COc1ccc(C(=O)NC2(Cc3ccccc3)N=C3C(C)=CC=CN3C2=O)cc1 (centres undefined) returned USP10 inh 2, USP30 block 9, USP28 inh 12, USP17 inh 19 and USP8 block 21.
`COc1ccc(CN2C[C@@H](c3ccccn3)[C@@]3(CCCCC(=O)N3)C2)cc1Cn1ccnc1` gave USP10 inh 2, USP30 block -2, USP28 inh 2, USP17 inh 2 and USP8 block 5.
